These results are taken from PubChem BioAssay AID1508601 (ICCB-Longwood Screening Facility, Harvard Medical School, 2020).

Where “and” joins values, the source holds several entries; their conditions need not be identical. Identical values can stand only once. Among all 5,700 compounds or so, about 85 (1%) were called active. Rule as the data show it: active = p53-positive nuclei above about 36% (passing the limit was not always enough); inactive = the rest. Shown is part of a subset that was picked to be rich in actives.

Experiment [1] can be described thus: p53 stabilisation in HPV-positive human cells, imaging, p53-positive nuclei imaging, 24 h, 48 h (AID 1508601). Particulars: 24/48 h.
Experiment [2] deals with Cellular tumor antigen p53 (Homo sapiens) (UniProt P04637). The experiment is described as above. Particulars: 24/48 h, stronger effect = higher value.
Cellular tumor antigen p53 (Homo sapiens), sequence (P04637 whole entry, looked up): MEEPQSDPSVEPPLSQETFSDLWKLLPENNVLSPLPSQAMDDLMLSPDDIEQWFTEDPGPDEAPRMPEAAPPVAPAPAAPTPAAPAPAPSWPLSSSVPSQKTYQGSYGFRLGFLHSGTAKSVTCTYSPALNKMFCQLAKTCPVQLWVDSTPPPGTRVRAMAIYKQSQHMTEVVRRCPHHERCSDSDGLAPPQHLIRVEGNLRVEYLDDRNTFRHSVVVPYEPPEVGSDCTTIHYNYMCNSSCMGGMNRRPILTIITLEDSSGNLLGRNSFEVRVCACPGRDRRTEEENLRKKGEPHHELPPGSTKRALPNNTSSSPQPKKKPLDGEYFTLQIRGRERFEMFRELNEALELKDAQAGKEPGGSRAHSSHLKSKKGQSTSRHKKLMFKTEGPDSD
Where [3] appears, read: measured here: cell number at 24 h, Library stock concentration: 80 uM.
[4] abbreviates: measured here: cell number at 24 h, Library stock concentration: 400 uM.
[5] abbreviates: measured here: cell number at 24 h, Library stock concentration: 2 mM.
The mark [6] stands for this setting: measured here: cell number at 24 h, Library stock concentration: 10 mM.
Where [7] appears, read: measured here: cell number at 48 h, Library stock concentration: 80 uM.
Setting [8] is: measured here: cell number at 48 h, Library stock concentration: 400 uM.
[9] abbreviates: measured here: cell number at 48 h, Library stock concentration: 2 mM.
The mark [10] stands for this setting: measured here: cell number at 48 h, Library stock concentration: 10 mM.
The mark [11] stands for this setting: Library stock concentration: 80 uM.
The mark [12] stands for this setting: Library stock concentration: 400 uM.
The mark [13] stands for this setting: Library stock concentration: 2 mM.
Setting [14] is: Library stock concentration: 10 mM.
[15] abbreviates: measured here: p53 positive nuclei at 24 h, Library stock concentration: 80 uM.
Where [16] appears, read: measured here: p53 positive nuclei at 24 h, Library stock concentration: 400 uM.
The mark [17] stands for this setting: measured here: p53 positive nuclei at 24 h, Library stock concentration: 2 mM.
Setting [18] is: measured here: p53 positive nuclei at 24 h, Library stock concentration: 10 mM.
Setting [19] is: measured here: cell number at 24 h, Library stock concentration: 46 uM.
The mark [20] stands for this setting: measured here: cell number at 24 h, Library stock concentration: 278 uM.
Where [21] appears, read: measured here: cell number at 24 h, Library stock concentration: 1.67 mM.
[22] abbreviates: measured here: cell number at 48 h, Library stock concentration: 46 uM.
Setting [23] is: measured here: cell number at 48 h, Library stock concentration: 278 uM.
Where [24] appears, read: measured here: cell number at 48 h, Library stock concentration: 1.67 mM.
The mark [25] stands for this setting: Library stock concentration: 46 uM.
[26] abbreviates: Library stock concentration: 278 uM.
[27] abbreviates: Library stock concentration: 1.67 mM.
The mark [28] stands for this setting: measured here: p53 positive nuclei at 24 h, Library stock concentration: 46 uM.
The mark [29] stands for this setting: measured here: p53 positive nuclei at 24 h, Library stock concentration: 278 uM.
[30] abbreviates: measured here: p53 positive nuclei at 24 h, Library stock concentration: 1.67 mM.
Where [31] appears, read: measured here: cell number at 24 h, Library stock concentration: 3.33 mM.
[32] abbreviates: measured here: cell number at 48 h, Library stock concentration: 3.33 mM.
Where [33] appears, read: Library stock concentration: 3.33 mM.
Where [34] appears, read: measured here: p53 positive nuclei at 24 h, Library stock concentration: 3.33 mM.
[35] abbreviates: measured here: cell number at 24 h, concentration not given here.
[36] abbreviates: measured here: cell number at 48 h, concentration not given here.
The mark [37] stands for this setting: measured here: p53 positive nuclei at 24 h, concentration not given here.

Take `C#C[C@]1(O)CC[C@@H]2[C@@H]3CCc4cc(O)ccc4[C@@H]3CC[C@@]21C`: the nuclei count, normalised in experiment [1] (setting [3]) worked out at 97.1%; in experiment [1] (setting [4]) it was 108%; in experiment [1] (setting [5]), 101%; in experiment [1] (setting [6]), 72.9%; in experiment [1] (setting [7]), 108%; in experiment [1] (setting [8]) it was 108%. In addition, the nuclei count, normalised came to 102% in experiment [1] (setting [9]) and 30.5% in experiment [1] (setting [10]). For the same compound, the p53-positive nuclei, normalised in experiment [2] (setting [11]) was 0.0565% (inactive); in experiment [2] (setting [12]) it was 0.0172% (inactive); in experiment [2] (setting [13]), 0.0704% (inactive); in experiment [2] (setting [14]), 76.1% (inactive); in experiment [2] (setting [15]), -0.0527%; in experiment [2] (setting [16]), 0.068%. Moreover, the values for the p53-positive nuclei, normalised in experiment [2] (setting [17]) and in experiment [2] (setting [18]) were 0.0711% and 6.02%, respectively.

With `C#CCOc1ccc2c(c1)c(-c1ccc(C(C)C)cc1)nc(=O)n2C(C)C`, the nuclei count, normalised was determined as 104% in experiment [1] (setting [19]); 110% in experiment [1] (setting [20]); 104% in experiment [1] (setting [21]); 112% in experiment [1] (setting [6]); 101% in experiment [1] (setting [22]); 101% in experiment [1] (setting [23]). Further, the nuclei count, normalised in experiment [1] (setting [24]) amounted to 97.6%; in experiment [1] (setting [10]), 101%. In addition, the p53-positive nuclei, normalised in experiment [2] (setting [25]) was -0.166% (inactive); in experiment [2] (setting [26]) it was 0.0283% (inactive); in experiment [2] (setting [27]) it was 0.0841% (inactive); in experiment [2] (setting [14]), -0.00718% (inactive); in experiment [2] (setting [28]) it was -0.153%; in experiment [2] (setting [29]), -0.218%. For the same compound, the p53-positive nuclei, normalised was -0.0911% in experiment [2] (setting [30]) and -0.218% in experiment [2] (setting [18]).

For the compound `O=C(O)C=Cc1ccc(Cn2ccnc2)cc1`, the nuclei count, normalised in experiment [1] (setting [3]) was 111%; in experiment [1] (setting [4]), 104%; in experiment [1] (setting [5]), 103%; in experiment [1] (setting [31]) it was 103% and 107%; in experiment [1] (setting [6]) it was 108%; in experiment [1] (setting [7]), 108%. Also, the nuclei count, normalised in experiment [1] (setting [8]) is 104%; in experiment [1] (setting [9]), 103%; in experiment [1] (setting [32]) it was 110% and 99.3%; in experiment [1] (setting [10]) it was 103%. In addition, the p53-positive nuclei, normalised in experiment [2] (setting [11]) is 0.0181% (inactive); in experiment [2] (setting [12]), 0.0683% (inactive); in experiment [2] (setting [13]) it was 0.0233% (inactive); in experiment [2] (setting [33]), -0.0503% (inactive) and -0.0965% (inactive); in experiment [2] (setting [14]), -0.178% (inactive); in experiment [2] (setting [15]), 0.0685%. Further, the p53-positive nuclei, normalised in experiment [2] (setting [16]) was 0.0107%; in experiment [2] (setting [17]), 0.0098%; in experiment [2] (setting [34]), -0.252% and -0.232%; in experiment [2] (setting [18]) it was -0.12%.

Take `CCCCCCCCNC(=O)Cc1c(C)n(C(=O)c2ccc(Cl)cc2)c2ccc(OC)cc12`: the figures for the nuclei count, normalised in experiment [1] (setting [35]) and in experiment [1] (setting [36]) were 104% and 112%, respectively. The p53-positive nuclei, normalised in experiment [2] (concentration not given here) is 0.0988% (inactive); in experiment [2] (setting [37]), -0.0319%.

With `O=C1CCCc2occ(C(=O)N3CCc4[nH]nc(C5CCC5)c4C3)c21`, the nuclei count, normalised in experiment [1] (setting [35]) stood at 110%; in experiment [1] (setting [36]), 114%. Besides, the figures for the p53-positive nuclei, normalised in experiment [2] (concentration not given here) and in experiment [2] (setting [37]) were -0.00738% (inactive) and -0.086%, respectively.

As to `OCCCCCNc1nccc(-c2cnn(-c3ccc(F)cc3)c2)n1`, the nuclei count, normalised in experiment [1] (setting [35]) and in experiment [1] (setting [36]) was 103% each time. Also, the figures for the p53-positive nuclei, normalised in experiment [2] (concentration not given here) and in experiment [2] (setting [37]) were -0.0141% (inactive) and 0.508%, respectively.

Turning to `OCCCCCNc1nccc(-c2cnn(-c3ccccc3F)c2)n1`, the nuclei count, normalised in experiment [1] (setting [35]) came out at 112%; in experiment [1] (setting [36]), 73.8%. The p53-positive nuclei, normalised in experiment [2] (concentration not given here) was 0.562% (inactive); in experiment [2] (setting [37]), -0.0884%.

`OCCCNc1cc(-c2ccnc(Nc3cccc(Cl)c3)n2)ccn1`: the nuclei count, normalised in experiment [1] (setting [3]) stood at 46%; in experiment [1] (setting [4]) it was 37.5%; in experiment [1] (setting [5]) it was 37%; in experiment [1] (setting [6]) it was 36.9%; in experiment [1] (setting [7]), 28.8%; in experiment [1] (setting [8]) it was 20.8%. Further, the nuclei count, normalised was 22.2% in experiment [1] (setting [9]) and 23.8% in experiment [1] (setting [10]). In addition, the p53-positive nuclei, normalised is 75.9% (active) in experiment [2] (setting [11]); 41.8% (inactive) in experiment [2] (setting [12]); 16.5% (inactive) in experiment [2] (setting [13]); 8.11% (inactive) in experiment [2] (setting [14]); 23.9% in experiment [2] (setting [15]); 2.63% in experiment [2] (setting [16]). The results for the p53-positive nuclei, normalised in experiment [2] (setting [17]) and in experiment [2] (setting [18]) were 2.24% and 1.34%, respectively.

Regarding `NC(=Nc1ccc(F)cc1)NO`, the nuclei count, normalised came out at 101% in experiment [1] (setting [35]) and 95.3% in experiment [1] (setting [36]). Moreover, the p53-positive nuclei, normalised in experiment [2] (concentration not given here) is 0.0683% (inactive); in experiment [2] (setting [37]), -0.0286%.

`O=C(C=Cn1cnc(-c2cc(C(F)(F)F)cc(C(F)(F)F)c2)n1)N1CC(F)(F)C1`: the nuclei count, normalised in experiment [1] (setting [31]) came out at 66.2%; in experiment [1] (setting [32]) it was 53%. Also, the p53-positive nuclei, normalised in experiment [2] (setting [33]) is 0.0748% (inactive); in experiment [2] (setting [34]), -0.238%.

Regarding `O=C(O)CCC/C=C\C[C@H]1C(=O)C[C@@H](O)[C@@H]1/C=C/[C@@H](O)CCc1ccccc1`, the nuclei count, normalised in experiment [1] (setting [35]) is 102%; in experiment [1] (setting [36]), 107%. Besides, the p53-positive nuclei, normalised in experiment [2] (concentration not given here) was 0.0806% (inactive); in experiment [2] (setting [37]), 0.0378%.

Consider `Cc1nn(C)cc1-c1ccnc(N2CCCC(c3nc4c(C)cccc4[nH]3)C2)n1` (stereo not given), for which the figures for the nuclei count, normalised in experiment [1] (setting [35]) and in experiment [1] (setting [36]) were 103% and 106%, respectively. The p53-positive nuclei, normalised is -0.267% (inactive) in experiment [2] (concentration not given here) and -0.151% in experiment [2] (setting [37]).

In the case of `CC1(C)S[C@@H]2C(NC(=O)C(C(=O)O)c3ccccc3)C(=O)N2C1C(=O)O` (stereo not given in full), the nuclei count, normalised came out at 119% in experiment [1] (setting [31]) and 111% in experiment [1] (setting [32]). In addition, the figures for the p53-positive nuclei, normalised in experiment [2] (setting [33]) and in experiment [2] (setting [34]) were -0.208% (inactive) and -0.327%, respectively.

Regarding `COc1cc(OC)c2c(=O)[nH]c(-c3cc(C)c(OCCO)c(C)c3)nc2c1`, the nuclei count, normalised in experiment [1] (setting [19]) came to 114%; in experiment [1] (setting [20]), 107%; in experiment [1] (setting [21]) it was 118%; in experiment [1] (setting [31]) it was 108%; in experiment [1] (setting [6]), 109%; in experiment [1] (setting [22]), 111%. In addition, the nuclei count, normalised in experiment [1] (setting [23]) is 108%; in experiment [1] (setting [24]), 107%; in experiment [1] (setting [32]), 103%; in experiment [1] (setting [10]) it was 108%. Further, the p53-positive nuclei, normalised is 0.0206% (inactive) in experiment [2] (setting [25]); 0.323% (inactive) in experiment [2] (setting [26]); 0.07% (inactive) in experiment [2] (setting [27]); 0.152% (inactive) in experiment [2] (setting [33]); -0.223% (inactive) in experiment [2] (setting [14]); -0.102% in experiment [2] (setting [28]). In addition, the p53-positive nuclei, normalised in experiment [2] (setting [29]) is 0.166%; in experiment [2] (setting [30]), -0.00477%; in experiment [2] (setting [34]), 0.0179%; in experiment [2] (setting [18]), -0.153%.

On to `CC(C)c1nn(-c2c(Cl)cccc2Cl)c2nc(Cc3ccc(OCCO)cc3)[nH]c(=O)c12`, for which the nuclei count, normalised worked out at 64.8% in experiment [1] (setting [3]); 36% in experiment [1] (setting [4]); 26.2% in experiment [1] (setting [5]); 26.4% in experiment [1] (setting [6]); 50.6% in experiment [1] (setting [7]); 25.1% in experiment [1] (setting [8]). Further, the nuclei count, normalised is 17.9% in experiment [1] (setting [9]) and 18.4% in experiment [1] (setting [10]). Moreover, the p53-positive nuclei, normalised in experiment [2] (setting [11]) was 27.9% (inactive); in experiment [2] (setting [12]) it was 67% (active); in experiment [2] (setting [13]), 32.9% (inactive); in experiment [2] (setting [14]), 34.7% (inactive); in experiment [2] (setting [15]), 18.6%; in experiment [2] (setting [16]), 19.1%. Besides, the p53-positive nuclei, normalised in experiment [2] (setting [17]) stood at 6.59%; in experiment [2] (setting [18]), 4.85%.
